A selection: hits, their analogues and other compounds. The true share with any hit is near 12%.
Sm TGR inh: blocks Schistosoma mansoni thioredoxin glutathione reductase; Potency, µM (highest dose often 114 µM), for the others: top-dose activity change, negative = inhibition, actives largely listed as inhibitors; purified TGR, DTNB reduction, TNB absorbance 405 nm; 360,000 tested, 3% active; AID 485364; Q962Y6; active = well fitted inhibition curve with a large enough effect; inconclusive = small, poorly fitted or top-dose-only effect; inactive = no such curve, though single readings can be large or run the other way; note: potency is the fitted concentration of half-maximal effect; % is set by controls: 0 for no effect and ±100 for the full control effect; nearly all actives have a fitted effect of over 60% in size
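Kinetic colorimetric format: TGR-catalysed, NADPH-driven DTNB reduction monitored via TNB absorbance. Enzyme dispensed at 20 nM; compound exposure 15 min at room temperature before reaction start.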
FMDV inh: blocks foot and mouth disease virus. FMDV antiviral cell-based qHTS. Potency, µM (highest dose often 57.9 µM), for inactives: top-dose activity change, negative = inhibition, actives largely listed as inhibitors. 410,000 tested, 1.2% active; calls by dose curve; tested in HEK293T cells; note: read-out not given here; potency is the fitted concentration of half-maximal effect; % is set by controls: 0 for no effect and ±100 for the full control effect; nearly all actives have a fitted effect of over 45% in size
Cycloheximide cs: affects cycloheximide protein synthesis inhibition readout, counter-screen; cell reporter, cycloheximide protein synthesis inhibition counterscreen; max response, %; 300,000 tested, 12% active; AID 2314; in the data active = max response mostly above about 13%, no sharp cut-off; inactive = mostly below about 14%; note: read at 38.3 µM for the half of the compounds with a filed dose; 0% is about no effect
Shiga toxin inh: inhibitors of Shiga toxin in Vero cells; Vero cells, Shiga toxin protein synthesis inhibition reporter; inhibition, % at 38.7 µM; 290,000 tested, 9.2% active; AID 2315; in the data active = inhibition mostly above about 28%, no sharp cut-off; inactive = mostly below about 43%; note: 0% is about no effect
Active calls of the source: *; ? = inconclusive; . = not tested or not shown; + = active, no number.

SMILES	Sm TGR inh	FMDV inh	Cycloheximide cs	Shiga toxin inh
CC(=O)Nc1ccc(-c2csc(NNC(=O)c3ccc(C)cc3)n2)cc1	.	5%	11	7
COc1ccc(/C=N/NC(=O)c2cccc(NC(C)=O)c2)c(OC)c1	-1%	-1%	-1	-10
N#Cc1c(NC(=O)CSc2ncn[nH]2)sc2c1CCCCC2	-2%	8.9µM*	-8	-35
O=C(CCS(=O)(=O)c1ccccc1)Nc1nc2cc3c(cc2s1)OCO3	10µM*	7%	34*	55
CC(=O)c1cc2c(cc1NC(=O)CCc1ccccc1)OCO2	4%	1%	24*	4
COc1ccc(C2CC(=O)N(CC(=O)Nc3ccc(C)c(Cl)c3)c3ccccc3S2)cc1OC (stereo not given)	5%	-8%	.	.
CC(OC(=O)c1snc(C(=O)NC2CCCCC2)c1N)C(=O)NC(C)(C)C (stereo not given)	-5%	?	-2	4
COc1ccc(-c2nc(-c3ccccc3)c(-c3ccc(F)cc3)[nH]2)c(OC)c1C	-2%	-13%	.	.
O=C(c1cccs1)N1CCN(c2nc3ccccc3s2)CC1	-18%	?	1	-7
CCCN1Cc2cccc(C(=O)Nc3ccc(C)cc3)c2C1=O	-17%	-6%	-2	12
C/C(CC(=O)Nc1ccc([N+](=O)[O-])cc1)=N/NC(=O)C1C2CCCCC21 (stereo not given)	-24%	-27%	19*	36
Cc1cc([N+](=O)[O-])ccc1NC(=O)CSc1nccn1C	0%	-5%	.	.
CCOc1nc(C)ccc1-c1noc(-c2ccco2)n1	14%	35%	32*	42
CCc1nnc(NC(=O)c2ccc(-c3ccccc3F)o2)s1	-7%	38%	22*	28
c1ccc(-c2noc(-c3cccnc3)n2)nc1	-10%	3%	42*	80*
COc1cc(C(=O)N2CCNC(=O)C2CC(=O)Nc2ccc(C)c(C)c2)cc(OC)c1OC (stereo not given)	0%	4%	.	.
Cc1csc(=O)n1CC(=O)OCc1cccc2ccccc12	-2%	60%	45*	79*
CCCCOc1ccc(C(=O)Nc2ccc3c(c2)CCCN3C(=O)c2cccs2)cc1	9%	25µM*	.	.
CCN1CCc2c(sc(NC(=O)C3COc4ccccc4O3)c2C(N)=O)C1 (stereo not given)	-22%	25%	19*	62
Cc1cccc(CS(=O)(=O)Cc2ccc(C(=O)NCc3ccc(F)cc3)o2)c1	?	-6%	.	.
Cc1cc2nc(/C=C/c3cccnc3)[nH]c2cc1C	12%	50%	31*	40*
CCCCC(=O)Nc1ccc(C(=O)NCCc2ccccc2)cc1	-15%	56%	31*	11
CCC1CSC(Nc2ccc(C(=O)/C=C/c3ccc(OC)c(OC)c3)cc2)=N1 (stereo not given)	3%	25µM*	14	28*
COc1ccc(-c2noc(N3CCCC(C(=O)Nc4ccc(F)cc4F)C3)n2)cc1 (stereo not given)	1%	-11%	14*	23*
CCc1noc(C)c1C(=O)Nc1nc2ccc(F)cc2s1	1%	7%	.	.
SMILES	Sm TGR inh	FMDV inh	Cycloheximide cs	Shiga toxin inh
CCOc1ccc(N(CC)S(=O)(=O)N2CCCC(C(=O)Nc3ccc(OC)c(OC)c3)C2)cc1 (stereo not given)	-17%	?	.	.
C=CCN=C1NN=C(c2cc(C)n(CCOC)c2C)CS1	-29%	4.5µM*	31	21
Cc1ccc(C(=O)CNc2ccccc2)cc1	2%	22%	34*	47*
Cc1occc1C(=O)Nc1ccc2ccccc2c1	0%	49%	43*	113*
Cc1cccc(C(=O)NCC(=O)OCc2cc(=O)n3nc(CC(C)C)sc3n2)c1	-2%	-22%	.	.
Cc1cc[n+](CC(=O)c2cc3ccccc3oc2=O)cc1	?	34%	60*	+
O=C(Nc1ccccc1N1CCCC1)c1cccc(-c2cc3ccccc3oc2=O)c1	-6%	-9%	18*	29
COc1cccc(-c2nnc(SCc3ccccn3)n2C)c1	2%	72%	17*	75
CCOC(=O)c1nc2ccccc2nc1C	7%	-2%	-2	-1
COc1ccc(NC(=S)Nc2ccc(S(=O)(=O)N3CCCCC3)cc2)cc1	.	38%	.	.
N#CC1=C2C=CC=CN2CC1=O	2%	-2%	30*	111*
O=C1CNC(=S)N1CCOc1ccccc1	-2%	-4%	8	-10
Cc1cccc(CS(=O)(=O)Cc2ccc(C(=O)O)o2)c1	25µM*	-14%	5	-24
CCOc1ccc(CC(=O)NC2CC(=O)N(c3ccc4c(c3)OCCO4)C2)cc1 (stereo not given)	1%	-3%	.	.
O=C(N/N=C/C(Br)=C\c1ccccc1)c1ccc2nc[nH]c2c1	-20%	8%	19*	46
Clc1ccc(-n2ncc3c(NCc4ccccn4)ncnc32)cc1	0%	50%	-2	-22
Cc1ccc(NC(=O)N(Cc2ccco2)C(C)c2ccco2)cc1C (stereo not given)	1%	7%	10*	-14
Cc1cc(C)cc(OCC(=O)Nc2cccc(-c3nnc(-c4ccco4)o3)c2)c1	0%	20µM*	7	8
CCCOc1ccc(-c2nonc2NC(=O)c2oc3ccc(Cl)cc3c2C)cc1OCCC	0%	-24%	.	.
Nc1ccccc1Nc1cc(-c2cccc(Cl)c2)nn1-c1ccccc1	-1%	35%	20*	+
O=C(Cn1ccc([N+](=O)[O-])n1)N1CCc2ccccc21	-8%	9%	-2	-3
C[C@H](N)CCP(=O)(O)O	.	-25%	.	.
COc1ccc(-n2ncc3c(N4CCN(c5cc(C)ccc5C)CC4)ncnc32)cc1	2%	?	-3	-10
Cc1cc(NCCCn2ccnc2)n2nc(-c3ccc(F)cc3)cc2n1	-7%	.	20*	29*
O=c1n(-c2ccc(Br)cc2)cnn1-c1ncccc1[N+](=O)[O-]	.	44%	31*	91*
CCOC(=O)C1(C)C=C(Nc2ccc(C(=O)O)cc2)C(=O)N1c1ccc(C(=O)O)cc1 (stereo not given)	-9%	0%	.	.
NC(=O)c1c(NC(=O)c2ccncc2)sc2c1CCCC2	-1%	18%	22*	95*
CCOc1ccc2nc(N3C(=O)CNC3=S)sc2c1	-2%	-55%	35*	46*
Cc1c(C(=O)NCc2cccc(Cl)c2)sc2nc[nH]c(=O)c12	5%	5%	.	.
